Assay results as given in PubChem BioAssay (NCATS).
The source made the active and inactive calls. No rule for the calls is given here.

Tested on: HIV-1 nucleocapsid protein NCp7 (binding to TG oligonucleotide)
Assay: HIV Nucleocapsid (AID 346);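 also: potency is for inhibitors that block NC binding and lower polarization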
Conditions: HIV-1 NC / fluorescein-TGTGTGTG probe, fluorescence polarization
Outline: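 Reagents dispensed (10 nM TG4xF, 100 nM HIV-1 NC), plates spun, compounds pin-transferred, then incubated 1 hr at room temperature before FP imaging. Buffer: Hepes pH 7.5, 250mM NaCl, 1uM ZnCl2, 100 uM TCEP, 5 mM 2-mercaptoethanol.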
Potency is read from the fitted curve at half-maximal effect.

| Compound | Potency |
| --- | --- |
| c1cncc(-c2cc(-n3ccnc3)ncn2)c1 | > 20 µM (inactive) |
| CN(C)c1ccc(-c2cncnc2Nc2ccccc2)cc1 | > 20 µM (inactive) |
| COc1ccc(-n2c(=O)c(-c3ccccc3)nc3cnc(N4CCN(C)CC4)nc32)cc1 | > 20 µM (inactive) |
| Cn1c(=O)c(-c2cccs2)nc2cnc(N3CCOCC3)nc21 | > 20 µM (inactive) |
| CC(C)CN1CCCC2(CCN(C(=O)c3cccc(F)c3)CC2)C1 | > 20 µM (inactive) |
| COc1cccc(-c2nc(NCCN3CCOCC3)c3ccccc3n2)c1 | > 20 µM (inactive) |
| Cc1ccccc1-c1cncnc1NCc1cccnc1 | > 20 µM (inactive) |
| COc1cccc(-c2cc(NCc3cccc(C)c3)ncn2)c1 | > 20 µM (inactive) |
| c1csc(CNc2ncnc3ccc(-c4ccc5c(c4)OCO5)cc23)c1 | > 20 µM (inactive) |
| c1ccc(-c2cccc(N3CCCC4(CCNCC4)C3)c2)cc1 | > 20 µM (inactive) |
| CN(Cc1ccco1)c1nc(-c2ccccc2C(F)(F)F)nc2ccccc12 | > 20 µM (inactive) |
| CN(C)c1nc(-c2cccnc2)nc2ccccc12 | > 20 µM (inactive) |
| Cn1c(=O)c(CCc2ccccc2)nc2cnc(Oc3ccccc3)nc21 | > 20 µM (inactive) |
| CN(C)Cc1ccccc1-c1cncnc1NCc1cccs1 | > 20 µM (inactive) |
| COc1cccc(-c2cc(NCc3cnc(C)cn3)ncn2)c1 | > 20 µM (inactive) |
| COc1ccc(C(=O)N2CCC3(CC2)CN(C(=O)Nc2cccc(C#N)c2)C3)cc1 | > 20 µM (inactive) |
| COCCn1c(=O)c(-c2cccc(Cl)c2)nc2cncnc21 | > 20 µM (inactive) |
| Cc1nc2cnc(N(C)C)nc2n(CCc2ccccc2)c1=O | > 20 µM (inactive) |
| N#Cc1ccc(CN2CC[C@@]3(CCCN(C(=O)c4ccncc4)C3)C2)cc1 | > 20 µM (inactive) |
| COCCn1c(=O)c(-c2cc(F)cc(F)c2)nc2cnc(Oc3ccc(OC)cc3)nc21 | > 20 µM (inactive) |

| Compound | Potency |
| --- | --- |
| CCNc1ncc2nc(-c3cccs3)c(=O)n(-c3ccc(OC)cc3)c2n1 | 4.09 µM (active) |
| CN(C)c1ncc2nc(CCc3ccccc3)c(=O)n(-c3ccccc3)c2n1 | > 20 µM (inactive) |
| O=S(=O)(c1ccccc1)N1CCC2(CC1)CN(Cc1nccs1)C2 | > 20 µM (inactive) |
| N#CCCn1c(=O)c(-c2cc(F)cc(F)c2)nc2cnc(OCc3ccccc3)nc21 | > 20 µM (inactive) |
| Cn1cccc1C(=O)N1CCC2(CCCN(c3ccc(-c4ccccc4)cc3)C2)CC1 | > 20 µM (inactive) |
| Cc1cccc(CNc2ncnc3ccc(-c4ccc(C(=O)N(C)C)cc4)cc23)c1 | > 20 µM (inactive) |
| CC(C)NC(=O)N1CCCC2(CCN(C(=O)c3csnn3)CC2)C1 | > 20 µM (inactive) |
| CN(Cc1ccco1)c1nc(-c2ccccc2Cl)nc2ccccc12 | > 20 µM (inactive) |
| CS(=O)(=O)N1CCC2(CC1)CN(Cc1nccs1)C2 | > 20 µM (inactive) |
| CS(=O)(=O)N1CCC2(CCCN(c3cccc(-c4ccccc4)c3)C2)CC1 | > 20 µM (inactive) |
| Cc1cnc(CNc2ncnc3ccc(-c4cccc(NS(C)(=O)=O)c4)cc23)cn1 | > 20 µM (inactive) |
| CNc1cc(-c2ccccc2C(F)(F)F)ncn1 | > 20 µM (inactive) |
| CS(=O)(=O)N1CCC[C@@]2(CCN(c3ccccc3)C2)C1 | > 20 µM (inactive) |
| COc1ncc2nc(-c3ccc(F)cc3)c(=O)n(C[C@H]3CCCO3)c2n1 | > 20 µM (inactive) |
| CCNc1ncc2nc(-c3cc(F)cc(F)c3)c(=O)n(C3CC3)c2n1 | > 20 µM (inactive) |
| Cc1ccccc1-c1cc(NCc2cccnc2)ncn1 | > 20 µM (inactive) |
| COc1cccc(Cn2c(=O)c(-c3cccs3)nc3cncnc32)c1 | > 20 µM (inactive) |
| COc1ccccc1-c1cc(NCc2cccs2)ncn1 | > 20 µM (inactive) |
| CN(C)C(=O)c1ccc(-c2nc(N(C)C)c3ccccc3n2)cc1 | > 20 µM (inactive) |
| COc1cccc(-c2ccc3ncnc(N(C)C)c3c2)c1 | > 20 µM (inactive) |
